WRN inhibitor: qHTS for Inhibitors of WRN Helicase. WRN helicase unwinding, fluorescent forked duplex, kinetic. Potency, µM (highest dose often 114 µM), for inactives: at the top dose activity change, negative = inhibition, actives largely listed as inhibitors. hit rate 0.46% among 360,000. AID 651768, 2012; note: % is set by controls: 0 for no effect and ±100 for the full control effect; nearly all actives have a fitted effect of over 55% in size
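Kinetic red-fluorescence monitoring (525/598 nm) tracks WRN helicase activity after 100 nM fluorophore-quencher forked duplex and 2 mM ATP are added to 20 nM enzyme pretreated 15 min at room temperature with compound.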
Pol iota inh: qHTS for Inhibitors of Polymerase Iota. Pol iota fluorescent replication assay, 10 min. Potency, µM (top dose mostly 115 µM), for the others: at the top dose activity, negative = inhibition, actives largely listed as inhibitors. DNA polymerase iota (Homo sapiens), Q9UNA4. AID 588590, 2011. hit rate 1% among 390,000
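Pol iota at 10 nM preincubated 15 min with compounds at room temperature; reaction started with fluorescent substrate, 50 nM final. Fluorescence read kinetically at 0 and 10 min; buffer-only wells as negative control.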
POLK inh: qHTS for Inhibitors of Polymerase Kappa. DNA polymerase kappa (Homo sapiens), Q9UBT6. purified Pol kappa, fluorescent DNA synthesis assay, 10 min. Potency, µM (titrated, usually from 107 µM), inactives show at the top dose activity, negative = inhibition, hits mostly inhibitors. hit rate 0.53% among 400,000. AID 588579, 2011; note: % is set by controls: 0 for no effect and ±100 for the full control effect
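10 nM Pol kappa preincubated 15 min at room temperature with compounds, then reaction started with substrate at 50 nM final. Fluorescence read kinetically at 0 and 10 min; buffer-only wells served as negative control.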
Pol eta inh: qHTS for Inhibitors of Polymerase Eta. DNA polymerase eta (Homo sapiens), Q9Y253. recombinant Pol eta, fluorescent DNA replication assay. Potency, µM (doses to about 114 µM), inactives show at the highest dose activity change, negative = inhibition, actives largely listed as inhibitors. hit rate 1.2% among 390,000; note: % is set by controls: 0 for no effect and ±100 for the full control effect
Target sequence (Q9Y253 whole entry, looked up): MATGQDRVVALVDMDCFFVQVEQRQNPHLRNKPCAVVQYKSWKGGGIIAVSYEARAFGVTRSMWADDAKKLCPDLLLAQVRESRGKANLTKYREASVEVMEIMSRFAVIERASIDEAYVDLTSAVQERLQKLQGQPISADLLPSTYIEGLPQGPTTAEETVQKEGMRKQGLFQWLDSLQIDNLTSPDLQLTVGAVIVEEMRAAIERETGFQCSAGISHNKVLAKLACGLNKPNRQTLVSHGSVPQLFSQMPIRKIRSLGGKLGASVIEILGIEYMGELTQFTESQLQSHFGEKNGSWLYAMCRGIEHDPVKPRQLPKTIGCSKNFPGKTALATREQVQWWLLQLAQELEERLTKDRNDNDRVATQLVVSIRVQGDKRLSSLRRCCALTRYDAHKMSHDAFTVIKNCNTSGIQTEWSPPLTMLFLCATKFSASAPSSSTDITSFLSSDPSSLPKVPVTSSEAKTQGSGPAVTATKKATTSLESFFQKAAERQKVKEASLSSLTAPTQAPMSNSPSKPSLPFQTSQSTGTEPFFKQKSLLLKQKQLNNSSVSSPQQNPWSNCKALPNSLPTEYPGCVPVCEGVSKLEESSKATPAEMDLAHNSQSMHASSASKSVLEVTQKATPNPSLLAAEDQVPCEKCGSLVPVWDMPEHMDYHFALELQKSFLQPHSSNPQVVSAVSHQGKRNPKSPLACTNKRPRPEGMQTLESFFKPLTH
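Fluorescent replication assay: 50 nM final substrate added after a 15 min room-temperature compound preincubation with 10 nM enzyme. Signal taken at 0 min and again at 10 min.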
POLB inh: qHTS Assay for Inhibitors of DNA Polymerase Beta. P06746. Pol beta primer extension/strand displacement, fluorescence kinetic. Potency, µM (doses to about 114 µM), without a hit: at the top dose activity change, negative = inhibition, actives largely listed as inhibitors. hit rate 1.3% among 340,000. AID 485314, 2010; note: % is set by controls: 0 for no effect and ±100 for the full control effect
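Values derive from four-parameter Hill fits of normalized kinetic data: reads at 0 and 10 min following addition of 50 nM substrate to 10 nM Pol beta preincubated 15 min with compound.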
FEN1 inh: qHTS Assay for the Inhibitors of Human Flap endonuclease 1 (FEN1); P39748; Recombinant FEN1 flap cleavage, fluorescence, 15 min; Potency, µM (titrated, usually from 114 µM), inactives show top-dose activity change, negative = inhibition, hits mostly inhibitors; hit rate 0.35% among 390,000; note: % is set by controls: 0 for no effect and ±100 for the full control effect; nearly all actives have a fitted effect of over 65% in size
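Concentration–response screening of FEN1 (10 nM): 15 min compound preincubation at room temperature, reaction started with 50 nM substrate and read at 0 and 15 min. Corrected, normalized data were fitted by a four-parameter Hill equation.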
* = called active by the depositor; ! = not active in a repeat; [ ] = remark or other dose. A selection: hits, their analogues and other compounds. The true share with any hit is near 2.4%. Calls come from the whole dose curve; as a rule, active = well fitted curve in the direction sought with a large enough effect; inconclusive = small, poorly fitted or top-dose-only effect, or another doubt; inactive = no such curve, though single readings can be large; an effect the other way counts as inactive or inconclusive. Potency is the fitted concentration of half-maximal effect.

How did CC(C)Oc1ccc(C(=O)Nc2nnc(C3=COCCO3)o2)cc1 do in these assays?
WRN inhibitor: -25%; Pol iota inh: 42%; POLK inh: 2%; Pol eta inh: -15%; FEN1 inh: 1%

What do the screens show for `Cc1ccc(S(=O)(=O)Nc2ccc(O)c3ncccc23)cc1`?
WRN inhibitor: -26%; Pol iota inh: -13%; POLK inh: -23%; Pol eta inh: 2%; POLB inh: -16%; FEN1 inh: 13µM*

Results for O=[N+]([O-])c1ccccc1-c1ccc(/C=N/n2cnnc2)o1 ?
WRN inhibitor: 9%; Pol iota inh: -5%[58.9 µM]; POLK inh: -4%; Pol eta inh: 5%; POLB inh: 8%; FEN1 inh: -15%

What do the screens show for `CCC1Sc2ccc(S(=O)(=O)Nc3cc(OC)cc(OC)c3)cc2NC1=O` (centres undefined)?
WRN inhibitor: -10%; Pol iota inh: 13%; POLK inh: 1%; Pol eta inh: -9%; POLB inh: 25%; FEN1 inh: 9%

Results for O=C(CCC1CC(=O)Nc2ccccc21)NCc1ccc(F)cc1 (centres undefined) ?
WRN inhibitor: 6%; Pol iota inh: 10%[58.9 µM]; POLK inh: -11%; Pol eta inh: -16%; POLB inh: -20%; FEN1 inh: 2%

What do the screens show for `CCc1nnc(N/N=C\c2ccc(OC(C)=O)c(OC)c2)n1N`?
WRN inhibitor: -5%[11.6 µM]; Pol iota inh: 2µM*; POLK inh: -31%; Pol eta inh: 1%; POLB inh: -3%; FEN1 inh: -6%

How did CC(=O)Oc1cc(-c2coc3cc(OC(C)=O)c(OC(C)=O)c(OC(C)=O)c3c2=O)cc(OC(C)=O)c1OC(C)=O do in these assays?
POLK inh: 0.35µM*

What do the screens show for `COc1cc(C(=O)ONC(=O)c2ccc(OC(F)F)cc2)cc(OC)c1OC`?
WRN inhibitor: -11%[11.6 µM]; Pol iota inh: inconclusive; POLK inh: -24%; Pol eta inh: 79µM*; POLB inh: 32µM*; FEN1 inh: -19%

How did Cc1c(C(=O)NNC(=O)c2csc(N3CCOCC3)n2)oc2ccc(Br)cc12 do in these assays?
WRN inhibitor: -6%; Pol eta inh: 25µM*

What do the screens show for `Cc1ccc(Cn2c(=S)[nH]c3ccc(N4CCOCC4)cc3c2=O)o1`?
WRN inhibitor: inconclusive; Pol iota inh: 14µM*; POLK inh: inconclusive; Pol eta inh: -21%; POLB inh: 6%; FEN1 inh: inconclusive

How did CN(C)c1ccc(/C=C/c2nc3ccccc3s2)cc1 do in these assays?
WRN inhibitor: 5%; Pol iota inh: 89µM*!; POLK inh: inconclusive; Pol eta inh: -4%; POLB inh: 27%; FEN1 inh: 50µM*!

Results for COc1cccc(Oc2cc(NN3CCCCC3)c([N+](=O)[O-])cc2[N+](=O)[O-])c1OC ?
WRN inhibitor: -3%; Pol iota inh: inconclusive; POLK inh: -20%; Pol eta inh: -11%; POLB inh: 56µM*; FEN1 inh: 6%

Results for CN(Cc1cnc2nc(N)nc(N)c2n1)c1ccc(C(=O)N[C@H](CCC(=O)O)C(=O)O)cc1 ?
POLK inh: -4%[12 µM]

Results for COc1cccc(NC(=O)C2C3CC4OC(=O)C2C4C3)c1 (centres undefined) ?
WRN inhibitor: -21%; Pol iota inh: 6%; POLK inh: -16%; Pol eta inh: -2%; POLB inh: -11%; FEN1 inh: -1%

What do the screens show for `CC(C)NC(=O)CC(=O)N/N=C/c1cccs1`?
WRN inhibitor: -4%; Pol iota inh: 25%; POLK inh: -2%; Pol eta inh: -1%; POLB inh: 14µM*; FEN1 inh: -3%

How did O=C(Nc1cc(S(=O)(=O)N2CCOCC2)ccc1OCC(F)(F)F)C1CCCC1 do in these assays?
WRN inhibitor: 0%; Pol eta inh: -2%

How did O=c1c2ccccc2oc2ccc(NCCCn3ccnc3)cc12 do in these assays?
WRN inhibitor: -10%; Pol iota inh: -8%; POLK inh: -2%; Pol eta inh: -12%; POLB inh: 34%; FEN1 inh: inconclusive

What do the screens show for `Cc1ccc(NC(=O)c2ccc(-n3cccn3)c([N+](=O)[O-])c2)cc1`?
WRN inhibitor: -5%; Pol iota inh: -2%; POLK inh: 0%; Pol eta inh: -6%; POLB inh: 0%; FEN1 inh: -21%

How did CCOC(=O)CS(=O)(=O)c1nc(-c2ccc(F)cc2)cc(C(F)(F)F)n1 do in these assays?
WRN inhibitor: 50µM*; Pol iota inh: -6%; POLK inh: -15%; Pol eta inh: -4%; POLB inh: -22%; FEN1 inh: 4%

How did Cc1c2cc[n+](CCN3CCCCC3)cc2c(C)c2c1[nH]c1ccc(O)cc12 do in these assays?
WRN inhibitor: 28µM*; Pol iota inh: 25µM*; POLK inh: 35µM*; Pol eta inh: 2.8µM*; FEN1 inh: 13µM*

Results for NC(=O)COc1ccc2cc(-c3ccc(F)cc3)c(=O)oc2c1 ?
WRN inhibitor: 1%; Pol iota inh: -3%; POLK inh: -7%; Pol eta inh: -27%; POLB inh: 25µM*; FEN1 inh: 10%

Results for COCCN(CC(=O)Nc1cccc(C)c1C)C(=O)c1cc2c(s1)CCC2 ?
WRN inhibitor: 1%[11.6 µM]; Pol iota inh: 89µM*; POLK inh: inconclusive; Pol eta inh: inconclusive; FEN1 inh: 7%

How did O=C(COC(=O)c1cc(-c2ccco2)nc2ccccc12)NCc1ccc2c(c1)OCO2 do in these assays?
WRN inhibitor: -10%; Pol iota inh: -13%; POLK inh: -5%; Pol eta inh: inconclusive; POLB inh: 28µM*; FEN1 inh: 1%

Results for O=C1NN(c2ccccc2)C(=O)/C1=C/c1coc2ccccc2c1=O ?
WRN inhibitor: inconclusive; Pol iota inh: inconclusive; POLK inh: inconclusive; Pol eta inh: inconclusive; POLB inh: -21%; FEN1 inh: 0%

Results for CCOC(=O)CNS(=O)(=O)c1cc(-c2nnc(Nc3cccc(O)c3)c3ccccc23)ccc1C ?
Pol iota inh: 89µM*; POLK inh: inconclusive; Pol eta inh: -7%; POLB inh: 3%; FEN1 inh: inconclusive

What do the screens show for `O=C1c2ccccc2NC(c2cccc(Cl)c2)N1N=C1CCCCCC1` (centres undefined)?
WRN inhibitor: 0%; Pol iota inh: -1%; POLK inh: -12%; Pol eta inh: -22%; POLB inh: -7%; FEN1 inh: -1%
